Bioassay records deposited in PubChem by Center for Chemical Genomics, University of Michigan.
Sampled rows, rich in hits. Any-hit rate of the full collection: about 0.93%.
CDC25B CDK2 inh: primary biochemical HTRF screen for blockers of M-phase inducer phosphatase 2 binding to CDK2/cyclin A. HTRF CDC25B-CDK2/CyclinA binding, anti-His/anti-Flag; hits give high values. z-score (concentration not given with the values). 94,000 compounds, 0.72% hits. AID 1259370, 2018; in the data active = z-score above about 3.2
HIV TAR-Tat: TAR RNA-Tat peptide displacers, HIV-1, primary screen, biochemical, FRET, FAM/TAMRA-labeled Tat; AID 1259389, 2018; z-score (concentration not given with the values); 100,000 compounds, 0.6% hits; HIV-1 TAR RNA, Tat peptide displacement FRET; hits give high values; active = z-score of 3 or more in at least 2 runs
* hit, by the source's call; / = not tested or not shown.

SMILES	CDC25B CDK2 inh	HIV TAR-Tat
CCOc1ccc(Nc2c3c(nc4ncnn24)CCC3)cc1	/	1.97
O=C(CSc1nc2ccccc2c(=O)[nH]1)NCc1ccc2c(c1)OCO2	/	13.6*
c1csc(-c2nn3cnnc3s2)c1	-0.82	0.39
N#CC(C#N)C(CC(=O)c1ccc(Cl)cc1)c1cccs1 (stereo not given)	-1.18	/
Nc1ccc(-c2nc3ccc(N)cc3s2)cc1	-3.86	1.76
CCCN(Cc1cccs1)C(=O)Nc1ccc2c(c1)OCCO2	-0.35	-0.59
COc1cc2nc(N3CCN(C(=O)c4ccco4)CC3)nc(N)c2cc1OC	-1.38	2.22
CSc1ncc2c(=O)n(C(C)C)ccc2n1	1.77	-0.02
CCNc1cc(N2CCCC(C(=O)OCC)C2)c2noc3c2c1C(=O)c1ccccc1-3 (stereo not given)	-2.01	1.78
CSc1nc2c(c(=O)[nH]1)C(c1cccc(O)c1)CC(=O)N2 (stereo not given)	-2.35	2.81
Cc1cc(F)ccc1NS(=O)(=O)c1cc2c(cc1Cl)NC(=O)CO2	/	-7.65
O=C(NCc1ccco1)c1ccc2nc(-c3cccs3)c(-c3cccs3)nc2c1	/	-0.7
O=C(Nc1ccccn1)c1cc(-c2ccccc2)c(C(F)(F)F)s1	-1.68	/
O=C(c1ccc(Br)cc1)C(O)c1c[nH]c2ccccc12 (stereo not given)	0.22	1.2
c1ccc(-c2noc(-c3cccc4ccccc34)n2)nc1	11.9*	0.01
CCN(CC)CCOc1ccc2c(c1)C(=O)c1cc(OCCN(CC)CC)ccc1-2	/	0.27
CCCS(=O)(=O)N1CCCc2ccc(NS(=O)(=O)c3ccc(OC)cc3OC)cc21	/	5.99*
COC(=O)C1=C(C(=O)OC)SC(=C2C(=S)C(C)(C)Nc3ccccc32)S1	13.6*	0.87
COc1ccc(N2CSC3=C(C#N)C(c4ccc(Br)cc4)CC(=O)N3C2)c(OC)c1 (stereo not given)	2.4	0.32
COc1ccc(OC)c(C2CC(=O)N3CN(c4ccc(F)cc4)CSC3=C2C#N)c1 (stereo not given)	3.97*	-2.08
Cc1ccc(CSc2nc(-c3cccs3)nc3cc(=O)[nH]n23)cc1	/	0.81
Oc1ccccc1-c1nc(-c2cccs2)c(-c2cccs2)[nH]1	18.3*	-0.47
COc1ccc(-c2nnc3c4cc5c(cc4n(Cc4ccccc4)cc2-3)OCCO5)cc1OC	2.05	0.88
CCOc1ccccc1CN(CCc1ccc2c(c1)OCO2)Cc1cccnc1	-0.39	/
Fc1ccc(C2Nc3cccc4cccc(c34)N2)cc1	-1.29	12.7*
SMILES	CDC25B CDK2 inh	HIV TAR-Tat
Cn1cnc(S(=O)(=O)NCc2ccccc2Cl)c1	/	1.96
O=C(CSc1ncc(S(=O)(=O)c2ccccc2)c(=O)[nH]1)Nc1ccc(Cl)cc1	-0.37	-0.78
CCn1nc(C)c(CNC(=O)Nc2ccc(F)cc2F)c1C	/	-0.31
CC(N)=NCCCC[C@@H](N)C(=O)O	0.56	/
O=c1cc2cc(O)[nH]c(=O)c2c(O)[nH]1	18.7*	/
O=c1c(O)cccc2c([C@H]3Oc4cc(O)cc(O)c4C[C@H]3O)cc(O)c(O)c12	/	11.9*
COc1ccc(C2=Nc3cccnc3NC(=O)C2)cc1	15.7*	-5.05
O=c1cnnc(Nc2ccc3c(c2)OCO3)[nH]1	-1.03	-1.99
CNCCCCc1cnc(C)c2[nH]c3ccccc3c12	/	5.02*
CCc1c(C)nc2nc(-c3ccco3)[nH]n2c1=O	-0.34	-0.83
CC1CCC(NC(=O)Cn2c(=O)sc3ccccc32)CC1 (stereo not given)	-0.22	/
O=C(O)COCC(=O)Nc1ccc(Oc2c(Cl)cccc2Cl)nc1	-1.57	/
O=C1CCSc2c1cccc2C(=O)N1CCOCC1	/	1.3
C=CC(=C)CC(NC)c1ccccc1 (stereo not given)	16.2*	0.37
CC(C)OCCCNC(=O)C1=Cc2cc(Br)ccc2OC1	/	1.08
Cc1ccc(C2=NS(=O)(=O)N(C)C(C(=O)Nc3cc(C)n(CC(=O)N4CCCC4)n3)=C2)cc1	-2.73	1.43
COc1ccc(N2CCN(CCCNC(=O)NC3COc4ccc(OC)cc4C3)CC2)cc1 (stereo not given)	/	0.51
CC(C)Cc1cc2c(s1)SCC(=O)N2CC(=O)NCc1ccco1	/	0.46
Cc1ccc(NC(=O)CSc2nc(-c3ccc(Cl)cc3)nc3cc(=O)[nH]n23)cc1C	/	24.6
O=S(=O)(Nc1ccc(S(=O)(=O)Nc2ccccc2C(F)(F)F)cc1)c1ccc(Cl)cc1	-0.49	/
COc1ccc(-c2nnc3c4cc5c(cc4n(Cc4ccccc4)cc2-3)OCCO5)cc1	-0.78	-0.71
CC1CN(C(=O)Nc2ccc(Cl)cc2)c2ccccc2O1 (stereo not given)	/	3.94*
CC(/C=N/O)=N\Nc1ccccc1	-1.8	/
O=C(O)CCc1nc2ccc(C(=O)O)cc2[nH]1	0.54	0.63
CCN(CC)C(=O)c1oc2ccccc2c1NC(=O)C(C)(C)C	/	0.42
SMILES	CDC25B CDK2 inh	HIV TAR-Tat
COc1cc(C2NC(=O)c3c(sc4c3CCN(C)C4)N2)ccc1O (stereo not given)	-0.03	-8.13
CSc1ccc(C2CC(=O)N3CN(c4ccc(F)cc4)CSC3=C2C#N)cc1 (stereo not given)	5.22*	-4.88
O=S(=O)(c1ccc(F)cc1)N1CCN(Cc2ccc3c(c2)OCO3)CC1	15.8*	0.6
Cc1c(C(=O)O)sc2ncnc(NC3CC3)c12	/	0.22
Cc1ccnc(N2C(=O)c3ccccc3C2Nc2ccccc2)c1 (stereo not given)	0.36	1.23
Nc1ccc(-c2nc3cc4sc(-c5ccc(N)cc5)nc4cc3s2)cc1	4.5*	35.5*
CC1CCCN(c2cc(NCC(=O)O)c3c4c(onc24)-c2ccccc2C3=O)C1 (stereo not given)	3.04*	-5.96
COCCNc1nc(N)c([N+](=O)[O-])c(Nc2ccc(Cl)cc2)n1	/	1.01
CCC1CCCCN1S(=O)(=O)c1ccc2[nH]c(=O)ccc2c1 (stereo not given)	/	6.55*
Cc1c(NC(=O)c2nn(-c3ccc(F)cc3)ccc2=O)c(=O)n(-c2ccccc2)n1C	-1.82	-0.74
Cc1cccc(C2Nc3cccc4cccc(c34)N2)c1	0.56	4.32
CN(C)c1ccc(O)c2c1C[C@H]1C[C@H]3[C@H](N(C)C)C(=O)C(C(N)=O)=C(O)[C@@]3(O)C(=O)C1=C2O	/	19.6*
COc1ccc2c(c1)c1c(c(=O)n(-c3ccccc3)c(=O)n1C)n2C	/	1.65
COc1ccc(OC)c(S(=O)(=O)NCc2nnnn2-c2ccccc2)c1	/	2.03
Cn1cccc1-c1cc2n(n1)CCCN2C(=O)Nc1ccc(F)cc1	/	-2.25
CN(C)CCCNc1cc(N2CCOCC2)c2noc3c2c1C(=O)c1ccccc1-3	-2.63	12.2*
C/C=C/C=N/NC(=O)OCC	-1.36	/
Oc1ccc(-c2nc(-c3ccccc3)c(-c3ccc(O)cc3)[nH]2)cc1	-1.4	-1.74
